Measured values as given in PubChem BioAssay AID743361 (Molecular Libraries Program, Specialized Chemistry Center, …, 2014).
Values without a mark were called inactive. Active and inactive are the calls of the source. The rule behind the calls is not given here.

Assay: Rhodamine 123 quenching counterscreen activity, dose response, counter-screen for mtPTP inhibitor project, biochemical, dry powder samples, uHTS hits, fluorescence (AID 743361)
Conditions: Rhodamine 123 fluorescence quenching counterscreen, cell-free

Row | Structure (SMILES) | IC50
1 | Cc1ccc(-c2cc(C(=O)Nc3cccc(Cl)c3)no2)cc1 | > 100 µM
2 | O=S(=O)(Nc1ccc(CN2CCCCC2)cc1)c1cccc(Cl)c1 | > 100 µM
3 | O=C(Nc1ccc(Cl)cc1)c1cc(-c2cccc(O)c2)on1 | > 100 µM
4 | CN1CCN(CCc2ccc(NS(=O)(=O)c3ccc(F)c(Cl)c3)cc2)CC1 | > 100 µM
5 | COc1ccc(Cl)cc1C(=O)Nc1ccc(N2CCOCC2)cc1 | > 100 µM
6 | Cc1ccc(NC(=O)c2cc(-c3cccc(O)c3)on2)cc1Cl | > 100 µM
7 | COc1ccc(Cl)cc1C(=O)Nc1cccc(CN2CCNCC2)c1 | > 100 µM
8 | CN1CCN(c2ccc(NS(=O)(=O)c3cccc(Cl)c3)cc2)CC1 | > 100 µM
9 | CN1CCN(c2ccc(NC(=O)c3ccc(OCc4ccccc4)cc3)cc2)CC1 | > 100 µM
10 | O=C(Nc1cccc(Cl)c1)c1cc(-c2ccc(Cl)cc2)on1 | > 100 µM
11 | O=S(=O)(Nc1ccc(CCN2CCCCC2)cc1)c1cccc(Cl)c1 | > 100 µM
12 | CN1CCN(Cc2ccc(NS(=O)(=O)c3cc(Cl)cc(Cl)c3)cc2)CC1 | > 100 µM
13 | O=C(Nc1ccc(CN2CCCCC2)cc1)c1ccc(Cl)c(OCc2ccccc2)c1 | 28.2 µM (active)
14 | COc1ccc(Cl)cc1C(=O)Nc1ccc(N2CCCCC2)cc1 | > 100 µM
15 | O=C(Nc1ccc(F)cc1F)c1cc(-c2ccccc2)on1 | > 100 µM
16 | COc1ccccc1C(=O)Nc1ccc(CN2CCCCC2)cc1 | > 100 µM

Row | Structure (SMILES) | IC50
17 | O=C(Nc1ccc(CN2CCCCC2)cc1)c1cccc(Cl)c1 | > 100 µM
18 | CN1CCN(CCc2ccc(NS(=O)(=O)c3cccc(Cl)c3)cc2)CC1 | > 100 µM
19 | COc1ccc(NC(=O)c2cc(-c3ccc(Cl)cc3)on2)cc1Cl | > 100 µM
20 | COc1ccc(Cl)c(C(=O)Nc2ccc(CN3CCCCC3)cc2)c1 | > 100 µM
21 | O=C(Nc1ccc(CN2CCCCC2)cc1)c1cc(Cl)cc(OCc2ccccc2)c1 | 26.9 µM (active)
22 | CN1CCN(c2ccc(NS(=O)(=O)c3ccc(F)c(Cl)c3)cc2)CC1 | > 100 µM
23 | COc1ccc(Cl)cc1C(=O)Nc1ccc(CCN2CCOCC2)cc1 | > 100 µM
24 | COc1ccc(Cl)cc1S(=O)(=O)Nc1ccc(CN2CCCCC2)cc1 | > 100 µM
25 | CCCc1cc(C(=O)Nc2ccc(Br)cc2)no1 | > 100 µM
26 | COc1ccc(Cl)cc1C(=O)Nc1ccc(CN2CCCCC2)cc1 | > 100 µM
27 | Cc1cc(NC(=O)c2cc(-c3ccc(F)cc3)on2)no1 | > 100 µM
28 | Cc1c(Cl)cccc1NC(=O)c1cc(-c2cccc(O)c2)on1 | > 100 µM
29 | CC(C)C1CCN(CCCC(=O)c2ccc(Br)cc2)CC1 | 64.6 µM (active)
30 | O=C(Nc1cccc(F)c1)c1cc(-c2cccc(O)c2)on1 | > 100 µM
31 | COc1ccc(Cl)cc1C(=O)Nc1ccc(CCN2CCN(C)CC2)cc1 | > 100 µM
